Assay [1] in a line: anti-His antibody binders, primary screen, artefact control for SMM control protein annotation, biochemical, small-molecule microarray, 635 nm fluorescence (AID 1128).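 Note: score merges feature fluorescence with signal-to-noise for each printed compound spot.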 Conditions: anti-His Alexa647 antibody binding, higher = more signal.
The subject of assay [2] is Human papillomavirus type 1a E7 protein (residues 1-88). Description: HPV1a E7 small-molecule binders, primary screen, biochemical, small-molecule microarray, residues 1-88, 635 nm (AID 1129). The note with it: small-molecule microarray binding, fluorescence 635 nm; higher = more signal.
Assay [3] deals with Focal adhesion kinase 1 (Homo sapiens) (UniProt Q05397). Description: small-molecule microarray binders of FAK, primary screen, biochemical, 635/667 nm fluorescence, BSA, DTT (AID 1130).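 Note: composite of spot emission at 667 nm and signal to noise over triplicate slides.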 Conditions: PTK2 binding, 635 nm fluorescence, higher = more signal.
Assay [4] concerns Fibrinogen (Alexa647-labelled). Description: fibrinogen binders on compound microarrays, profiling panel, artefact control for SMM control-protein annotation, biochemical, small-molecule microarray, 635/667 nm fluorescence (AID 1131).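 Note: z-score merges 667 nm fluorescence with per-spot signal-to-noise over triplicate slides.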 Conditions: fibrinogen-A647 binding fluorescence, higher = more signal.
Assay [5] addresses Follistatin (Homo sapiens) (UniProt P19883). Description: follistatin binders on small-molecule microarrays, primary screen, biochemical, small-molecule microarray, 635/667 nm fluorescence (AID 1132). The note with it: FST binding, 635 nm fluorescence, higher = more signal.
Assay [6] has as its target Fibroblast growth factor 2 (Homo sapiens) (UniProt P09038). Description: FGF2 binders on small-molecule microarrays, primary screen, biochemical, small-molecule microarray, 635/667 nm fluorescence (AID 1133). Conditions: small-molecule microarray binding, FGF2, fluorescence 635/667; higher = more signal.
A short description of assay [7]: mitochondrial membrane potential change in A549 cells, profiling panel, cell-based, JC-1 fluorescence, basal, 24 h, 100 nL (AID 1138).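 Note: A549 lung adenocarcinoma cells under basal conditions with no added stimulus; test concentration not given here.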 Conditions: higher = more signal.
In assay [8] the test system is Lefty1. Description: Lefty1 binders on small-molecule microarrays, primary screen, biochemical, small-molecule microarray, 635/667 nm fluorescence (AID 1139). The note with it: small-molecule microarray binding, fluorescence 635/667; higher = more signal.
The subject of assay [9] is wheat germ agglutinin (Triticum aestivum), Alexa647-labelled. Description: wheat germ agglutinin binders on compound microarrays, profiling panel, artefact control for SMM control-protein annotation, biochemical, small-molecule microarray, 635/667 nm fluorescence (AID 1140).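 Note: score merges 667 nm feature emission with signal to noise over triplicate slides.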 Conditions: WGA-A647 binding, 635 nm fluorescence, higher = more signal.
The target of assay [10] is Luciferin 4-monooxygenase (Photinus pyralis) (UniProt P08659). Description: firefly luciferase enzyme inhibitors, primary screen, biochemical, luminescence, purified enzyme, 2006 set (AID 1141).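 Note: cell-free assay with purified firefly luciferase at 100 ng per well in PBS; test concentration not given here.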 Conditions: SteadyGlo luminescence, 30 min, higher = more signal, called active from +8 up or from −8 down.
Assay [11] relates to Wnt5a (protein binding on small-molecule microarray). Description: Wnt5a binders on small-molecule microarray, primary screen, biophysical, 635/667 nm fluorescence (AID 1142).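 Note: fluorescence read at 667 nm with signal to noise per printed feature.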 The note with it: 635 nm fluorescence, higher = more signal.
A short description of assay [12]: cell viability in Huh7 cells, primary screen, cytotoxicity control for HCV replication inhibitor project, CellTiter-Glo luminescence, basal, 48 h (AID 1143).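 Note: Huh7 hepatoma cells carrying a hepatitis C replication reporter with no stimulus; test concentration not given here.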 Conditions: Huh7 HCV replicon, higher = more signal, called active from +8 up or from −8 down.
The nature of assay [13]: P. aeruginosa biofilm formation inhibitors, primary screen, PAO1 strain, BacTiter-Glo luminescence, LB-PBS (AID 1144). The note with it: 12 h, higher = more signal.
The nature of assay [14]: CREB reporter modulators without forskolin, primary screen, cell-based, PC12, CRE-LacZ reporter, unstimulated (AID 1145). Conditions: no forskolin, luminescence, 4.5 h, higher = more signal, called active from +8 up or from −8 down.
Assay [15] can be described thus: CREB reporter modulators under forskolin, primary screen, cell-based, PC12, CRE-LacZ reporter, forskolin-stimulated (AID 1146).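 Note: PC12 cells with 6xCRE LacZ reporter stimulated by forskolin 10 µM; beta-galactosidase reporter signal reflecting CREB driven transcription.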 Conditions: luminescence, 4.5 h, higher = more signal, called active from +8 up or from −8 down.
For assay [16], the target named is Streptavidin (Streptomyces avidinii) (UniProt P22629). Description: streptavidin binders on small-molecule microarray, primary screen, artefact control for SMM compound annotation, biophysical, 635/667 nm fluorescence (AID 1147).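 Note: signal reflects streptavidin binding to arrayed compounds as a control protein.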 The note with it: streptavidin binding, higher = more signal.
Assay [17] can be described thus: small-molecule binders of probe aInhba, primary screen, biochemical, small-molecule microarray, 635/667 nm fluorescence (AID 1148).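 Note: score merges 667nm spot fluorescence with signal-to-noise for antibody binding to printed compounds.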 The note with it: higher = more signal.
Assay [18] concerns the target Torsin-1A (Homo sapiens) (UniProt O14656). Description: torsin A binders from cell lysate, primary screen, small-molecule microarray, wild-type, 635/667 nm (AID 1149). Conditions: COS7 hTOR1A-WT lysate, 635 nm fluorescence, higher = more signal.
The target is the same in assay [19]. Description: small-molecule binders of mutant TOR1A in lysate, primary screen, cell lysate, small-molecule microarray, COS7 lysate, 635/667 nm fluorescence (AID 1150).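 Note: score pools 667 nm emission and signal to noise measuring lysate protein binding.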 The note with it: COS7 hTOR1A mutant lysate, 635 nm fluorescence, higher = more signal.
The subject of assay [20] is Sonic hedgehog protein (Shh). Description: small-molecule binders of Shh protein, primary screen, biochemical, small-molecule microarray, 635/667 nm fluorescence (AID 1151).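 Note: Shh protein binding to compounds spotted on small-molecule microarray slides; score combines spot fluorescence intensity with signal-to-noise across triplicate slides.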 The note with it: small-molecule microarray binding, 635 nm fluorescence; higher = more signal.

The values below come from PubChem BioAssay.

Calls of active or inactive are those of the source. Unless noted, the rule behind the calls is not given here.

Focal adhesion kinase 1 (Homo sapiens), sequence (Q05397 whole entry, looked up): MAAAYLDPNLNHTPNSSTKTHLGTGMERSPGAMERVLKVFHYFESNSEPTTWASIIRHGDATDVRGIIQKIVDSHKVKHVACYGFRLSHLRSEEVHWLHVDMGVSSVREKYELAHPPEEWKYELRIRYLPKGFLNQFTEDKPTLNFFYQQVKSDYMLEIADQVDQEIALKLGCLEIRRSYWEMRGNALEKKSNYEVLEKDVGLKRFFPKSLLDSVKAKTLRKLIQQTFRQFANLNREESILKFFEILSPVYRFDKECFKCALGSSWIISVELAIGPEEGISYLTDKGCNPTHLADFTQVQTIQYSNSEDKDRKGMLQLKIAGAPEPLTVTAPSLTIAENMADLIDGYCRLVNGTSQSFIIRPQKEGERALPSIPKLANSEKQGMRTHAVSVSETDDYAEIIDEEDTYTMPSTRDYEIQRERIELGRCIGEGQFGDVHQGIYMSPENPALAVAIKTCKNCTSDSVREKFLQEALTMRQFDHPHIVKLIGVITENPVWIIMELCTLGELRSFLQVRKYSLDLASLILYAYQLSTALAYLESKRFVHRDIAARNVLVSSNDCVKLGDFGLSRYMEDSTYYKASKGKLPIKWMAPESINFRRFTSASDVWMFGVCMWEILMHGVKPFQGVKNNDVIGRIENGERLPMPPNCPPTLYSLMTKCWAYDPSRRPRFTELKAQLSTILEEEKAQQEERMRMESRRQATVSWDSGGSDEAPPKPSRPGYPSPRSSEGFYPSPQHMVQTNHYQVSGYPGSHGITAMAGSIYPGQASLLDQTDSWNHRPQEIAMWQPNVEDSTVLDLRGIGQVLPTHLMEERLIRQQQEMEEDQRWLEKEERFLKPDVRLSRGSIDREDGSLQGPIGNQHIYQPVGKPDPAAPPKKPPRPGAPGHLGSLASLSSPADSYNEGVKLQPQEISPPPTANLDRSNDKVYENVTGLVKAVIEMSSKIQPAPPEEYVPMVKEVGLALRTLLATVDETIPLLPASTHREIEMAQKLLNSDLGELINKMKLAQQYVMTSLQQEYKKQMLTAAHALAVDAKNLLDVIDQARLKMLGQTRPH
Luciferin 4-monooxygenase (Photinus pyralis), sequence (P08659 whole entry, looked up): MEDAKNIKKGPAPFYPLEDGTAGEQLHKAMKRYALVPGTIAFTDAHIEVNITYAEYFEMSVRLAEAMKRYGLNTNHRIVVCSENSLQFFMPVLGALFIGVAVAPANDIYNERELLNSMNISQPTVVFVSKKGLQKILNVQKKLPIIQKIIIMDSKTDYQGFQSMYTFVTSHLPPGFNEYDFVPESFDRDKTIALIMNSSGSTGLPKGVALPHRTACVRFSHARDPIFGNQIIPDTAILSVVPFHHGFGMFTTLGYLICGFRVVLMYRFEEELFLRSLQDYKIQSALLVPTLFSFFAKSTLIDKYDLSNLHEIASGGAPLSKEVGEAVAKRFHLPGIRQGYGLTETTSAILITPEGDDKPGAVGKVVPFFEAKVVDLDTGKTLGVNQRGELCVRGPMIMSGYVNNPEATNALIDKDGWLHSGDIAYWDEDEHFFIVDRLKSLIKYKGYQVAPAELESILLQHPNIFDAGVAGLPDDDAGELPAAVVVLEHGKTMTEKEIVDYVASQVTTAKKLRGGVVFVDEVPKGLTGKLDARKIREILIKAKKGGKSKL
Fibroblast growth factor 2 (Homo sapiens), sequence (P09038 whole entry, looked up): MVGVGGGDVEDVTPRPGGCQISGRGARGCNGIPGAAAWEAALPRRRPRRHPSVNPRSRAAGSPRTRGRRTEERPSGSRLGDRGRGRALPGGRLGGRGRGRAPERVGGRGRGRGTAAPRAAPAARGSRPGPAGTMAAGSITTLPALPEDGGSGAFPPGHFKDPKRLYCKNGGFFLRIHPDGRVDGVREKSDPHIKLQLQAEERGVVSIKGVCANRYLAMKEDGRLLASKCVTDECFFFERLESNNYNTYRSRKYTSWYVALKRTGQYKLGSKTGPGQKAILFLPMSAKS
Follistatin (Homo sapiens), sequence (P19883 whole entry, looked up): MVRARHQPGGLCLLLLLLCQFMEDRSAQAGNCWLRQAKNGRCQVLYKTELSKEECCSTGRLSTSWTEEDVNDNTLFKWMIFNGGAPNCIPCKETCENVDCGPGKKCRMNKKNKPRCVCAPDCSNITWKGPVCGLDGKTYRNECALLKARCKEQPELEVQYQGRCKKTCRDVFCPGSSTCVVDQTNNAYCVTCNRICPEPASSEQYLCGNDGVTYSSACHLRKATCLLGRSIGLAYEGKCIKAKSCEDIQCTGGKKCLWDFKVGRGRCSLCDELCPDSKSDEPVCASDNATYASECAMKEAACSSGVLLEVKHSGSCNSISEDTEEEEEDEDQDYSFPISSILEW
Torsin-1A (Homo sapiens), sequence (O14656 whole entry, looked up): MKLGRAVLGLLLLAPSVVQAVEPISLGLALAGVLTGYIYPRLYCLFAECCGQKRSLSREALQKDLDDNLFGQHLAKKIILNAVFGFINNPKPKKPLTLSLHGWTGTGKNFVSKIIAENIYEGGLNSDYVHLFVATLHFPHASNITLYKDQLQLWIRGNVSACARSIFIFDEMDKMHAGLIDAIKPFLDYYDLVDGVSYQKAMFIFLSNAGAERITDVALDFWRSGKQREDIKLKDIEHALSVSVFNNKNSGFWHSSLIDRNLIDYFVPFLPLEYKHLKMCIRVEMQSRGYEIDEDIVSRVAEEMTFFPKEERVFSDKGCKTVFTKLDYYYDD
Streptavidin (Streptomyces avidinii), sequence (P22629 whole entry, looked up): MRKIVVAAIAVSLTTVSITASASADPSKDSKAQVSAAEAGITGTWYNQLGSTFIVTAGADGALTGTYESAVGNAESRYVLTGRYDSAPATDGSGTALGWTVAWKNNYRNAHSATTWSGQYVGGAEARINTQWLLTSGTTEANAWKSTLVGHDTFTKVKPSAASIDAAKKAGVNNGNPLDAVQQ

Regarding `COc1ccc(C(=O)Nc2cccc(CN3C(=O)[C@@]4(O[C@@H](CCn5cc([C@H](O)c6ccccc6)nn5)[C@H]([Si](C)(C)c5ccc(OC)cc5)[C@H]4C)c4ccccc43)c2)cc1`, the composite z-score in assay [1] was determined as 0.669; in assay [2] it was 0.138; in assay [3], 0.638; in assay [4] it was 0.528; in [5], 1.19; in assay [6] it was 0.612. Also, the composite z-score in assay [8] was 1.01; in assay [9] it was 0.443; in assay [11], 0.417; in assay [16], 0.0185; in assay [17] it was 0.0714; in assay [18] it was -0.12. The composite z-score in assay [19] came out at 0.377; in assay [20], 1.89. Also, the z-score in assay [7] is -0.175; in [10], 0.39 (inactive); in assay [12], -6.59 (inactive); in assay [13], -0.301 (inactive); in assay [14], 0.833 (inactive); in assay [15] it was 0.834 (inactive).
Turning to `O=C1OCCC=C[C@H]2OC34C=CCN(CCN5CCOCC5)C(=O)[C@H]3N(CCO)C(=O)[C@@H]4C12` (stereo not given in full), the composite z-score in assay [1] is 1.07; in assay [2], -0.793; in [3] it was -0.379; in assay [4], 0.236; in assay [5] it was 1.11; in [6], 0.785. Besides, the composite z-score in [8] was 0.648; in assay [9], 0.418; in assay [11], -0.141; in assay [16] it was -0.983; in assay [17], -0.168; in assay [18], -0.23. The composite z-score came out at 0.0141 in assay [19] and 0.731 in assay [20]. Further, the z-score was -0.849 in assay [7]; -0.0527 (inactive) in [10]; 0.473 (inactive) in assay [12]; 0.329 (inactive) in [13]; -0.358 (inactive) in assay [14]; -0.0338 (inactive) in assay [15].
Consider `Cn1c2c(c3ccccc31)C(=O)C1NC2C=CC1(C)C(=O)OCc1ccccc1` (stereo not given), for which the composite z-score in assay [1] is 0.262; in [2], 0.291; in assay [3], 0.0584; in [4] it was 0.351; in assay [5], -2.07; in assay [6] it was -2.05. In addition, the composite z-score in assay [8] was -1.82; in [9], 0.757; in assay [11], -0.348; in assay [16], 0.298; in [17] it was 0.0442; in assay [18], -0.327. In addition, the composite z-score is 0.285 in [19] and -0.699 in [20]. Further, the z-score was -0.591 in assay [7]; 1.15 (inactive) in assay [10]; -0.171 (inactive) in assay [12]; 0.908 (inactive) in assay [13]; 1.39 (inactive) in assay [14]; 0.716 (inactive) in assay [15].
In the case of `CC(C)N1C(=O)c2ccccc2[C@](C)(C(=O)NC2CC2)[C@@H]1c1ccc(CO)cc1`, the composite z-score in [1] is 1.58; in [2] it was 0.875; in assay [3] it was -0.118; in assay [4], 0.803; in assay [5], 1.12; in assay [6] it was 0.507. The composite z-score is 0.0517 in assay [8]; 0.497 in assay [9]; 0.204 in [11]; -0.166 in assay [16]; -0.2 in assay [17]; 1.11 in assay [18]. Also, the composite z-score worked out at 0.74 in [19] and 0.889 in assay [20]. The z-score in assay [7] was 0.378; in assay [10], 1.34 (inactive); in [12], -0.997 (inactive); in assay [13], -0.723 (inactive); in assay [14] it was 0.118 (inactive); in [15], 0.957 (inactive).
Turning to `CC[C@@H]1C=C(C(=O)O)[C@H](c2ccc(C(C)C)cc2)N1S(=O)(=O)c1ccc(C)cc1`, the composite z-score in assay [1] amounted to 2.08; in assay [2], 1.21; in assay [3] it was 1.17; in [4], 1.03; in assay [5] it was 0.919; in [6], 0.52. Further, the composite z-score in assay [8] was 0.0565; in assay [9] it was 1.35; in assay [11], 0.764; in assay [16] it was 0.939; in assay [17] it was 0.432; in assay [18], 0.145. Also, the composite z-score in assay [19] came out at 1.22; in [20], 0.34. Also, the z-score in [7] is -1.25; in [10], 0.734 (inactive); in assay [12], -0.822 (inactive); in assay [13], 0.448 (inactive); in [14], -0.0137 (inactive); in [15], -0.0578 (inactive).
